Results from PubChem BioAssay (EPA / NIEHS).
Inconclusive results are not listed. The source holds several records for some structures; these can differ, active in one and inactive in another. The source made the active and inactive calls. The calls were made as follows, unless noted: active = hit-call score of the fitted dose curve at least 0.9, where 1 is the maximum; inactive = score below 0.9.

Tests used:
[1] = CCTE_Shafer_MEA_acute_AB: CCTE's Alamar Blue Assay for Cytotoxicity in the Neural Acute Assay, Shafer Lab (AID 2284069; active = hit-call score of the fitted dose curve at least 0.9, where 1 is the maximum;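 also: active compounds lower the viability signal compared with DMSO wells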)
How it was run: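 Primary rat cortical neurons on MEA plates, exposed acutely after baseline recording on day 13 or 15 post-plating. Viability by CellTiter Blue resazurin reduction (1:6 reagent dilution), fluorescence 544/590 nm; loss of signal versus DMSO.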

[2] = CCTE_Shafer_MEA_acute_LDH: CCTE's Lactate Dehydrogenase Assay for Cytotoxicity in the Neural Acute Assay, Shafer Lab (AID 2284086; active = hit-call score of the fitted dose curve at least 0.9, where 1 is the maximum;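 also: active means LDH release rises above DMSO vehicle level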)
How it was run: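 Medium from rat cortical neuron MEA cultures sampled right after the 40 min compound-exposure recording; released LDH measured by absorbance at 490 nm. Analyzed as signal gain relative to DMSO.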

[3] = TAMU_PeakParms_SingleDonor1434_Chronotropy: Texas A&M University (TAMU) 1.5-hr Human Induced Pluripotent Stem Cell (iPSC)-derived Cardiomyocytes Calcium (Ca+2) Flux Assay for Cardiotoxicity: Chronotropy (changes in peak frequency) (AID 2284217); settings: actives raise or lower the signal
How it was run: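 iPSC-derived cardiomyocytes (single donor 1434) dosed at 0.2, 1, 10 and 100 uM in 0.5% DMSO for 1.5 h at 37C; Ca2+ dye fluorescence gave average beat frequency. Zero-beat points removed; bidirectional fit versus DMSO, POD as EC05.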

[4] = CCTE_Shafer_MEA_dev_LDH: CCTE's Lactate Dehydrogenase Assay for Cytotoxicity in the Neural Network Formation Assay, Shafer Lab (AID 2284068; active = hit-call score of the fitted dose curve at least 0.9, where 1 is the maximum;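 also: exposure for twelve days from plating with re-dosing on DIV 5 and 9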)
How it was run: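 Primary rat cortical neurons were plated on PEI/laminin MEA plates and exposed from day 0 for twelve days, with compound renewed at DIV 5 and 9. Cytotoxicity was determined by spectrophotometric LDH assay relative to DMSO.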

[5] = CCTE_Shafer_MEA_dev_AB: CCTE's Alamar Blue Assay for Cytotoxicity in the Neural Network Formation Assay, Shafer Lab (AID 2284083; active = hit-call score of the fitted dose curve at least 0.9, where 1 is the maximum;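 also: twelve days of exposure from plating with re-dosing on DIV 5 and 9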)
How it was run: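 Primary rat cortical neurons on PEI-coated 48-well MEA plates, 1.5 x 10^5 cells/well in laminin drop; compound exposure from day 0 of plating for twelve days, renewed at medium changes on DIV 5 and 9. Viability read as resazurin reduction by fluorescence, relative to DMSO.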

[6] = CCTE_Shafer_MEA_dev_mutual_information_norm: CCTE's Neural Network Formation Assay for Mutual Information Normalization, Shafer Lab (AID 2284091);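 as to AC50: mutual information between electrodes summarised as area under curve across four recording days; potency is for a decrease in mutual information relative to DMSO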
How it was run: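 Primary rat cortical neurons on PEI-coated 48-well MEA plates, 1.5 x 10^5 cells/well, exposed from day 0 through day 12 with re-dosing at DIV 5 and 9. Mutual information between electrodes recorded days 5, 7, 9, 12; trapezoidal AUC, loss-of-signal fit versus DMSO.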

[7] = CCTE_Shafer_MEA_dev_correlation_coefficient_mean: CCTE's Neural Network Formation Assay for Mean Correlation Coefficient, Shafer Lab (AID 2284093);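 as to AC50: well mean pairwise spike train correlation integrated as AUC over recording days 5 to 12; potency fitted for loss of correlation relative to DMSO vehicle wells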
How it was run: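 Spontaneous activity recorded on days 5, 7, 9 and 12 post-plating; pairwise spike correlations are averaged across active electrodes and collapsed to an area-under-curve. Rat cortical cultures are dosed from plating through 12 days, with compound renewed at media changes.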

[8] = CCTE_Mundy_HCI_Cortical_Synap_Neur_Matur_NeuriteSpotCountPerNeuriteLength: CCTE's Synaptogenesis and Neurite Maturation Assay in rat cortical cells for Neurite Spot Count per Neurite Length, Mundy Lab (AID 2284210)
How it was run: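 Rat primary cortical cultures, AraC added at DIV 5 to suppress glia; chemical exposure from DIV 7 to DIV 12. Fixed cells stained for MAP2 and synaptophysin plus Hoechst; synaptophysin puncta per neurite length quantified by high-content imaging, relative to DMSO.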

[9] = CCTE_Mundy_HCI_Cortical_NOG_NeuriteLength: CCTE's Neurite Outgrowth Assay in rat cortical cells for Neurite Length, Mundy Lab (AID 2284213)
How it was run: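 Neurite length was read by high-content imaging of βIII-tubulin-labelled neurites in rat primary cortical cultures. Activity was fitted relative to DMSO.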

[10] = CCTE_Mundy_HCI_Cortical_Synap_Neur_Matur_NeuriteLength: CCTE's Synaptogenesis and Neurite Maturation Assay in rat cortical cells for Neurite Length, Mundy Lab (AID 2284214)
How it was run: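 Rat primary cortical cultures, AraC added DIV 5, dosed DIV 7 through DIV 12 […]. Fixed, MAP2/synaptophysin immunostained with Hoechst; neurite length by high-content imaging, fitted in positive direction versus DMSO.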

[11] = CCTE_Mundy_HCI_Cortical_Synap_Neur_Matur_NeuriteSpotCountPerNeuron: CCTE's Synaptogenesis and Neurite Maturation Assay in rat cortical cells for Neurite Spot Count per Neuron Count, Mundy Lab (AID 2284215)
How it was run: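 Rat cortical primary cultures; AraC DIV 5 to arrest glia; dosing + media change DIV 7; fixed DIV 12. Anti-MAP2/anti-synaptophysin, Hoechst nuclei; HCI puncta count per neuron, positive fitting direction vs DMSO.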

[12] = CCTE_Mundy_HCI_Cortical_Synap_Neur_Matur_SynapseCount: CCTE's Synaptogenesis and Neurite Maturation Assay in rat cortical cells for Synapse Count, Mundy Lab (AID 2284218)
How it was run: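 Rat primary cortical cultures, AraC at DIV 5, chemical dosing DIV 7 to DIV 12 (288.33 h). Fixed cells stained for MAP2, synaptophysin and Hoechst; synapses per neuron counted by high-content imaging, loss of signal versus DMSO.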

[13] = CCTE_Mundy_HCI_hN2_NOG_NeuriteCount: CCTE's Neurite Outgrowth Assay in human hN2 cells for Neurite Count, Mundy Lab (AID 2284219; active = hit-call score of the fitted dose curve at least 0.9, where 1 is the maximum)
How it was run: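 In this morphology assay, hNP1-derived neurons received test chemical 2 h post-plating and were fixed two days later in warm paraformaldehyde/sucrose containing Hoechst 33342. Neurites, labelled by rabbit anti-βIII-tubulin (1:800) and Alexa Fluor-488 (1:500), were counted automatically.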

[14] = CCTE_Mundy_HCI_hN2_NOG_NeuriteLength: CCTE's Neurite Outgrowth Assay in human hN2 cells for Neurite Length, Mundy Lab (AID 2284220; active = hit-call score of the fitted dose curve at least 0.9, where 1 is the maximum)
How it was run: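 Read-out is neurite length from high-content imaging of βIII-tubulin/Alexa Fluor-488-labelled neurons, referenced to DMSO controls.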

[15] = IUF_NPC1b_proliferation_BrdU_72hr: Leibniz Research Institute for Environmental Medicine (IUF) 72-hour Neural Progenitor Cell Bromodeoxyuridine (BrdU) Proliferation Assay (NPC1b) (AID 2284207)
How it was run: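 BrdU luminescence ELISA quantified DNA synthesis over the last 16 h of a 72 h exposure, fitted against DMSO. Primary hNPC spheres from gestational week 16-19 cortex grown with EGF/FGF at 37C, pH 7.2-7.6.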

[16] = IUF_NPC1a_proliferation_area_72hr: Leibniz Research Institute for Environmental Medicine (IUF) 72-hour Neural Progenitor Cell Proliferation Area Assay (NPC1a) (AID 2284208)
How it was run: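 Spheres of 0.3 mm are plated singly in growth-factor medium and exposed from day 0. After three days at 37C and 5% CO2, sphere area is measured by phase contrast imaging, with activity referenced to DMSO.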

[17] = IUF_NPC1_viability_72hr: Viability Assessment at 72 hours in the Leibniz Research Institute for Environmental Medicine (IUF) Neural Progenitor Cell Proliferation Assay (NPC1) (AID 2284209)
How it was run: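 Single spheres (0.25-0.35 mm) of human fetal cortex-derived neural progenitor cells were grown in proliferation medium with EGF and FGF at 37C and 5% CO2. They were exposed for 72 h without renewal, and viability was read by alamar blue resorufin fluorescence.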

[18] = CCTE_Mundy_HCI_Cortical_Synap_Neur_Matur_BPCount: CCTE's Synaptogenesis and Neurite Maturation Assay in rat cortical cells for Branch Point Count, Mundy Lab (AID 2284211)
How it was run: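 Rat primary cortical cultures, AraC added DIV 5; chemicals dosed DIV 7 through DIV 12. Fixed cells stained for MAP2, synaptophysin and Hoechst; neurite branch points counted by automated high-content imaging, fitted relative to DMSO.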

[19] = CCTE_Mundy_HCI_Cortical_NOG_NeuriteCount: CCTE's Neurite Outgrowth Assay in rat cortical cells for Neurite Count, Mundy Lab (AID 2284212);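 also: cells fixed about two days after chemical exposure began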
How it was run: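 Neurite number per cell from high-content imaging of betaIII-tubulin immunostaining, with Hoechst nuclear counterstain.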

[20] = UKN5_HCS_SBAD2_neurite_outgrowth: University of Konstanz (UKN) Leist Lab Neurite Outgrowth Assay in human iPSC-derived immature Dorsal Root Ganglia Neurons (UKN5) (AID 2284070); settings: actives raise or lower the signal
How it was run: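 SBAD2 iPSC-derived immature peripheral neurons on Matrigel, 100.000 cells/cm2, medium with CHIR99021 (1.5 uM), SU5402 (5 uM), DAPT (5 uM); compound added 1 h post-seeding for 24 h. Calcein-AM neurite area by high-content imaging; Hoechst H-33342 viability; bidirectional fit vs DMSO.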

Measured: AC50

Nc1ccccc1N
inactive: [1] | [2]

O=C(O)CCCCC(=O)O
inactive: [2] | [3]

Cc1ccc(C)c(O)c1C
inactive: [1]

CCCc1cc(=O)[nH]c(=S)[nH]1
inactive: [4] | [1] | [5] | [2] | [6] | [7] | [8] | [9] | [10] | [11] | [3] | [12] | [13] | [14]
active: [4] 23800 nM | [5] 24600 nM | [7] 23900 nM

Cc1cc(=O)[nH]c(=S)[nH]1
inactive: [5] | [6] | [7]

C[Si]1(C)O[Si](C)(C)O[Si](C)(C)O[Si](C)(C)O1
not listed: [1] | [3] | [4] | [5] | [13] | [14] | [20]
inactive: all other assays above

c1cc(-c2ccncc2)ccn1
inactive: [1] | [2]

FC(F)(F)C(F)(F)C(F)(F)C(F)(F)C(F)(F)C(F)(F)CCI
inactive: [1] | [5] | [6] | [7]

CN[C@H]1CC[C@@H](c2ccc(Cl)c(Cl)c2)c2ccc(S(N)(=O)=O)cc21
inactive: [1] | [2]

NS(=O)(=O)c1cc2c(cc1Cl)NCNS2(=O)=O
inactive: [1] | [2]

CCOC(=O)C(C)(C)Oc1ccc(Cl)cc1
inactive: [1] | [2]

COc1ccc(S(=O)(=O)N2C(=O)[C@@](c3ccccc3OC)(N3C[C@H](O)C[C@H]3C(=O)N(C)C)c3cc(Cl)ccc32)c(OC)c1
inactive: [1] | [2]

CCCCCCCCCCCCCCCCCC(=O)O
inactive: [1]

Nc1nc(N)c2nc(CNc3ccc(C(=O)N[C@@H](CCC(=O)O)C(=O)O)cc3)cnc2n1
inactive: [1]

NCC1(Cc2noc(=O)[nH]2)CCCCC1
inactive: [2]

CC(C)(C)c1cc(O)c(C(C)(C)C)cc1O
inactive: [1] | [2]

O=c1[nH]cc(F)c(=O)[nH]1
inactive: [8] | [9] | [10] | [11] | [3] | [12] | [13] | [14]
active: [4] 2480 nM | [5] 3240 nM | [6] 756 nM | [7] 696 nM

CCOc1ccc2c(c1)C(C)=CC(C)(C)N2
inactive: [3]

Cc1ccc(C(C)C)c(O)c1
inactive: [1]

CC(=O)Oc1ccccc1C(=O)O
inactive: [4] | [20] | [5] | [6] | [7] | [16] | [17] | [8] | [18] | [19] | [9] | [10] | [11] | [3] | [12]
active: [6] 15000 nM | [15] 725 nM

Cc1ccc2ncccc2c1
inactive: [1]

CC(C)c1ccc(C(=O)N=C(N)N)cc1S(C)(=O)=O
inactive: [4] | [5] | [6] | [7]

CCCCCCCCCCO
inactive: [2]

COC(=O)c1ccc(O)cc1
active: [3] 50000 nM

OC[C@@H](O)[C@@H](O)[C@H](O)[C@H](O)CO
active: [5] 437 nM | [12] 64.8 nM
not listed: [1] | [2] | [3] | [4] | [13] | [14] | [20]
inactive: all other assays above

COc1ccc2c(c1)c(CC(=O)O)c(C)n2C(=O)c1ccc(Cl)cc1
inactive: [1] | [2]

CN1CCCC1=O
inactive: [2]

Nc1ccc2c(c1)C(=O)c1ccccc1C2=O
inactive: [2]

C=CCc1ccc(O)c(OC)c1
inactive: [4] | [1] | [5] | [2] | [6] | [7]

Clc1cc(Cl)c(Cl)cc1Cl
inactive: [1]

C=CCOC(=O)c1ccccc1C(=O)OCC=C
inactive: [1]

CNCc1cc(F)ccc1Oc1ccc(Cl)c(Cl)c1
inactive: [1] | [2]
